{"source": "PubChem BioAssay AID1240", "about": "(Sanford-Burnham Center for Chemical Genomics, 2008)", "note": "Among all 50,000 compounds or so, about 800 (1.6%) showed an effect of 50% or more. For the sample, strong results were picked, then their nearest neighbours and some compounds at random."}
{"biological_target": "Bcl-2-like protein 10 (Homo sapiens) (UniProt Q9HD36)", "sequence (Q9HD36 whole entry, looked up)": "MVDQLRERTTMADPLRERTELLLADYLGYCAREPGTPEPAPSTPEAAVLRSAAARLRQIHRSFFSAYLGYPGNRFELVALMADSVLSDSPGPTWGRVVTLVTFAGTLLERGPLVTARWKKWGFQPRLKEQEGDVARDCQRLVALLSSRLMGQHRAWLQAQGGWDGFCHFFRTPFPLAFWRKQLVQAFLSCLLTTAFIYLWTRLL", "assay": "TR3 peptide-Bcl-B binding displacers, biochemical primary FP assay, phenotype converters (AID 1240);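 further: 0% = Bcl-B with tracer peptide and DMSO and 100% = tracer peptide lacking Bcl-B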", "conditions": "GST-Bcl-B / FITC-TR3 peptide fluorescence polarization; stronger effect = higher value; compound at 3.75 mg/L", "units": {"displacement": "%"}}
{"smiles": "COc1ccc(C2=NN(C(C)=O)C(c3ccccc3OC)C2)cc1", "note": "(stereo not drawn)", "displacement": 2.3}
{"smiles": "COC(=O)CCN1C(=O)/C(=C\\c2cc(Br)c(O)c(OC)c2)SC1=S", "displacement": 53.8}
{"smiles": "Cc1cc(NCCCO)n2c(nc3ccccc32)c1C#N", "displacement": 160}
{"smiles": "CN1C(=O)/C(=C\\c2cn(CCOc3ccc(Br)cc3)c3ccccc23)SC1=S", "displacement": 3.5}
{"smiles": "Oc1ccc(Br)cc1C=NCc1ccco1", "displacement": 3.3}
{"smiles": "O=C1OC(c2ccc(F)cc2)=N/C1=C\\c1cccc(Br)c1", "displacement": 74.2}
{"smiles": "O=C1CCCC2=C1C(c1ccc([N+](=O)[O-])cc1)C1=C(CCCC1=O)N2c1ccc(Cl)cc1", "displacement": 17.8}
{"smiles": "COc1ccc(/C=C2\\SC(=S)N(C(C)C)C2=O)cc1", "displacement": -3.9}
{"smiles": "CCCCS(=O)CC(O)COC(C)C", "note": "(stereo not drawn)", "displacement": -1.5}
{"smiles": "Cc1cc(Cl)ccc1OCC(N)=O", "displacement": -0.8}
{"smiles": "O=C1/C(=C/C=C/c2ccccc2)SC(=S)N1Cc1ccco1", "displacement": 99.7}
{"smiles": "CCOC(=O)c1ccccc1N(C(=O)C(F)(F)F)C1C=CS(=O)(=O)C1", "note": "(stereo not drawn)", "displacement": -3.1}
{"smiles": "O=C1NC(=O)N(c2ccccc2Cl)C(=O)/C1=C\\C=C\\c1ccco1", "displacement": 15.6}
{"smiles": "CCOC(=O)c1c(-c2ccccc2)oc2ccc(OC(=O)c3ccco3)cc12", "displacement": 99.8}
{"smiles": "COC(=O)COc1ccc(/C=C2\\C(=O)NC(=O)N(C)C2=O)cc1OC", "displacement": -18.2}
{"smiles": "N/C(=N/S(=O)(=O)c1ccc(Br)cc1)c1ccccc1", "displacement": 8.5}
{"smiles": "CCOC(=O)C1=C(C)N=c2s/c(=C\\c3cccc([N+](=O)[O-])c3)c(=O)n2C1c1cccc(OC)c1", "note": "(stereo not drawn)", "displacement": 4.1}
{"smiles": "Cc1ccc(N2C(=O)c3ccc(C(=O)O)cc3C2=O)nc1", "displacement": -10.6}
{"smiles": "O=S1(=O)CCC(NC(=S)SCCOc2ccccc2OCCO)C1", "note": "(stereo not drawn)", "displacement": 6.3}
{"smiles": "CCOC(=O)C1=C(O)CSC1=Nc1ccc(Cl)cc1", "displacement": -6.7}
{"smiles": "O=C1NC(=O)N(c2ccccc2)C(=O)/C1=C\\c1cccn1-c1cccc([N+](=O)[O-])c1", "displacement": -2.6}
{"smiles": "Cc1ccc(-c2nc3ccccc3o2)cc1NC(=O)c1ccco1", "displacement": 3.1}
{"smiles": "O=c1c2c(nc3cc(-c4cccs4)[nH]n13)CCCC2", "displacement": 20.5}
{"smiles": "O=C(N1CCOCC1)n1nnc2ccccc21", "displacement": 13.2}
{"smiles": "CCOc1cc(/C=C2\\SC(=S)N(CC(=O)OC)C2=O)ccc1O", "displacement": 122}
{"smiles": "COc1ccc2c(c1OC)C(=O)OC2Nc1ccccc1Br", "note": "(stereo not drawn)", "displacement": -5.8}
{"smiles": "Cc1ccc(/C=C/C(=O)Nc2ccc([N+](=O)[O-])cc2)o1", "displacement": 11.8}
{"smiles": "CCC1=NN2C(=N)/C(=C/c3ccc(-c4ccccc4C(=O)OC)o3)C(=O)N=C2S1", "displacement": 3.5}
{"smiles": "Cc1c(/C=C/c2nc3ccccc3c(=O)n2C)c2ccccc2n1C", "displacement": 3}
{"smiles": "Cc1ccc(-c2nc3cc(Cl)cc(Cl)c3o2)cc1NC(=O)c1ccc2c(c1)OCCO2", "displacement": 6.6}
{"smiles": "COc1ccccc1NC(=O)CCN1C(=O)S/C(=C/c2ccc(OC)c(OC)c2)C1=O", "displacement": 34.6}
{"smiles": "O=C1c2ccccc2NC(c2ccc(-c3ccccc3[N+](=O)[O-])o2)N1c1ccccc1", "note": "(stereo not drawn)", "displacement": 16.8}
{"smiles": "COc1ccc(Cn2c(O)c(/C=C3\\C=CC=N3)c(=O)[nH]c2=O)cc1", "displacement": 12.5}
{"smiles": "CC(C)(C)c1ccc(C2/C(=C(\\O)c3ccc(F)cc3)C(=O)C(=O)N2c2nncs2)cc1", "note": "(stereo not drawn)", "displacement": 11.3}
{"smiles": "COc1ccc(Cl)cc1C(=O)Nc1nc(-c2ccc(Cl)cc2Cl)cs1", "displacement": 9.7}
{"smiles": "O=c1/c(=C\\c2ccc(OCc3ccc([N+](=O)[O-])cc3)cc2)sc2nc3ccccc3n12", "displacement": 4.5}
{"smiles": "N#C/C(=C\\c1ccc(-c2ccc3c(c2)COC3=O)o1)C(N)=O", "displacement": -10.4}
{"smiles": "O=C(O)CCCN1C(=O)/C(=C/c2cccc(Br)c2)SC1=S", "displacement": 91.2}
{"smiles": "COc1ccc2nc(NS(=O)(=O)c3ccc(Cl)cc3)c(Nc3ccc4[nH]c(=O)[nH]c4c3)nc2c1", "displacement": -2.9}
{"smiles": "O=[N+]([O-])c1ccc(-n2ncnc2-c2ccc(F)cc2)cc1", "displacement": 10.5}
{"smiles": "Cc1cc(C=C2C(=O)c3ccccc3C2=O)c(-c2ccccc2)n1-c1ccccc1", "displacement": 68}
{"smiles": "COc1ccc(Cl)cc1N=Cc1c(O)[nH]c(=O)[nH]c1=O", "displacement": 10.3}
{"smiles": "CN1CCN(C2=C(Cl)C(=O)N(c3ccc(Br)cc3)C2=O)CC1", "displacement": 15.9}
{"smiles": "O=C(Nc1ccc(-c2nnc(-c3ccccc3)o2)cc1)c1cccs1", "displacement": 15.3}
{"smiles": "O=S(=O)(c1cccc2ccccc12)n1cnc2ccccc21", "displacement": 6.3}
{"smiles": "Cc1cc(Nc2ccccc2)n2c(nc3ccccc32)c1C#N", "displacement": -2.8}
{"smiles": "O=C(O)CSc1nnc2c(n1)[nH]c1ccccc12", "displacement": 3.1}
{"smiles": "COc1ccc(N2C(=O)NC(=O)/C(=C/c3ccc(OCc4ccccc4F)cc3)C2=O)cc1", "displacement": 63.1}
{"smiles": "COc1ccc2nc(NC(=O)COc3ccc(Cl)cc3)sc2c1", "displacement": 14.5}
{"smiles": "CCOc1cccc(-c2cc(C(=O)Nc3cc(C)ccn3)c3ccccc3n2)c1", "displacement": 2}
{"smiles": "CCN(CC)CCC(=O)c1ccc2c(c1)OCO2", "displacement": -5.3}
{"smiles": "O=C(O)CCC(=O)Nc1ccc(F)cc1", "displacement": -7.3}
{"smiles": "Oc1ccccc1C=Nc1ccc2c(c1)ncn2CCn1cnc2cc(N=Cc3ccccc3O)ccc21", "displacement": 115}
{"smiles": "O=C(NC1CCCCC1)c1ccc(Cl)c(Cl)c1", "displacement": 3.3}
{"smiles": "CC(C)CC(NC(c1ccccc1)(c1ccccc1)c1ccccc1)C(=O)O", "note": "(stereo not drawn)", "displacement": 8.9}
{"smiles": "COCCN1C(=O)/C(=C\\c2ccc3c(c2)OCO3)C(C(=O)OC)=C1C", "displacement": -8}
{"smiles": "CCOC(=O)C1=C(c2ccccc2)N=c2s/c(=C\\c3ccc(O)c(OC)c3)c(=O)n2C1c1ccc(OC)cc1", "note": "(stereo not drawn)", "displacement": 104}
{"smiles": "CC(=O)/C=C/c1ccc(-c2cccc([N+](=O)[O-])c2)o1", "displacement": -5.2}
{"smiles": "COc1cc(/C=C2/SC(NC(C)=O)=NC2=O)cc(OC)c1OC", "displacement": 31.2}
{"smiles": "O=C(Nc1ccc2nc3c4ccccc4c4ccccc4c3nc2c1)N1CCOCC1", "displacement": 77.1}
{"smiles": "COC(=O)C1=C(C(=O)OC)C2(OC1c1cccc(F)c1)C(=O)c1ccccc1C2=O", "note": "(stereo not drawn)", "displacement": -0.3}
{"smiles": "O=C(Nc1ccc(OC(F)(F)F)cc1)c1cccc([N+](=O)[O-])c1", "displacement": -1.6}
{"smiles": "CC1(C)NN(c2ccccc2)C(=S)N1c1ccccc1", "displacement": 9.6}
{"smiles": "O=c1/c(=C/c2ccccc2OCc2ccccc2F)sc2nc3ccccc3n12", "displacement": 12.4}
{"smiles": "O=C1OC(c2ccccc2F)=N/C1=C\\c1cccc2ccccc12", "displacement": 78.4}
{"smiles": "CN1C(=O)C(=Cc2ccc(N3CCOCC3)cc2)C(=O)N(C)C1=O", "displacement": 8.9}
{"smiles": "O=C(O)CCCN1C(=O)C(=O)/C(=C(\\O)c2ccc(Cl)cc2)C1c1ccc(F)cc1", "note": "(stereo not drawn)", "displacement": -0.6}
{"smiles": "COc1cc(OC)cc(C(=O)Nc2cccc(-c3nc4cc(C)cc(C)c4o3)c2C)c1", "displacement": 58.7}
